Assay outcomes (PubChem BioAssay)
This is a sample that favours compounds with a hit; in the whole collection about 2.9% have one here.
ATXN2 expr inh: inhibitors of ATXN2 expression. 360,000 tested, 0.72% active. Potency, µM (highest dose often 57 µM), for inactives: at the top dose activity change, negative = inhibition, usual class: inhibitors. HEK-293 ATXN2-luciferase reporter, luminescence, 24 h; note: % is set by controls: 0 for no effect and ±100 for the full control effect; nearly all actives have a fitted effect of over 55% in size
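qHTS (up to 57 uM final) was run with 24 h compound exposure of reporter cells at 37 °C. Each well was multiplexed: SteadyGlo luminescence measured ATXN2-luciferase expression after a fluorogenic Gly-Phe-AFC viability readout (25 uM final).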
Nrf2 activator: activators of Nrf2 (ARE) signaling. AREc32 ARE-luciferase reporter (MCF7-derived line), luminescence, 24 h. Potency, µM (series often up to 46.1 µM), without a hit: top-dose activation, hits mostly activators. 410,000 tested, 0.31% active; note: % of control where 0% means no effect; nearly all actives have a fitted effect of over 65% in size
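ARE activation measured as luciferase luminescence (Steady-Glo, 30 min RT) in AREc32_Fluc cells after 24 hr compound exposure at 37 deg C, 5% CO2; cells seeded overnight at 1000/well in OPTI-MEM, 5% FBS.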
A549 tox: kills or reduces viability of A549 cells in Nrf2 counter-screen. Potency, µM (series often up to 46 µM), for the others: at the top dose activity change, negative = cytotoxicity, hits mostly inhibitors. A549 ARE-Fluc cells, CellTiter-Fluor viability, 18-24 h. 390,000 tested, 0.16% active; note: % is set by controls: 0 for no effect and ±100 for the full control effect
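A549 ARE-Fluc cells in 5% FBS OPTI-MEM, 5000 cells/well, rested 2 h then exposed to compounds in concentration-response for 18-24 h at 37 °C. Viability by CellTiter-Fluor fluorescence (Ex 405/Em 525) after 30 min; luciferase luminescence (BugLite, 15 min, RT) read afterwards.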
ATXN viability: viability counter-screen for ATXN expression inhibitors | S2 cells (HEK-293 line with an ATXN2-luciferase reporter) viability, CellTiter-Fluor protease fluorescence, 24 h | Potency, µM (titrated, usually from 56.7 µM), most hits filed as cytotoxic | AID 651635 | 400,000 tested, 0.49% active; note: nearly all actives have a fitted effect of over 40% in size
Nrf2 block: Nrf2 pathway inhibition; 360,000 tested, 2.1% active; A549 ARE-Fluc reporter, luciferase luminescence, 18-24 h; Potency, µM (series often up to 46 µM), for inactives: at the highest dose activity change, negative = inhibition, hits mostly inhibitors; note: % is set by controls: 0 for no effect and ±100 for the full control effect; nearly all actives have a fitted effect of over 60% in size
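Cells were seeded and rested 2 h, then exposed to compounds for 18-24 h. CellTiter-Fluor was read first as a viability measure. BugLite was added 15 min before the final luminescent read of ARE-luciferase activity in A549 cells.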
Numbers without * were called inactive; i = inactive; ? = inconclusive; . = not tested or not shown; ! = not confirmed by another sample; [ ] = remark or other dose. Calls come from the whole dose curve; as a rule, active = well fitted curve in the direction sought with a large enough effect; inconclusive = small, poorly fitted or top-dose-only effect, or another doubt; inactive = no such curve, though single readings can be large; an effect the other way counts as inactive or inconclusive. Potency is the fitted concentration of half-maximal effect.

SMILES	ATXN2 expr inh	Nrf2 activator	A549 tox	ATXN viability	Nrf2 block
O=C(Nc1cccc(S(=O)(=O)N2CCCC2)c1)c1ccc2c(=O)n3c(nc2c1)CCCCC3	?	0%	-17%	i	12µM*
CCN(CC)S(=O)(=O)c1cccc(NC(=O)CCNC(=O)c2ccc([N+](=O)[O-])cc2)c1	-32%	3%	-8%	i	23µM*
Cn1nnnc1Sc1ncnc2scc(-c3cccc4c3sc3ccccc34)c12	16µM*	?	?	?	-16%
CC1C(=O)N(Cc2cn(CCC3OCCCO3)nn2)CCS(=O)(=O)N1Cc1ccc(-c2ccc(F)cc2)cc1 (stereo not drawn)	?	1%	.	?	.
CCOc1ccc(CCN2C(=S)N([C@@H](Cc3ccc(O)cc3)CN3CCCC3CN3C(=S)NC[C@@H]3Cc3ccc(O)cc3)C[C@@H]2CC(C)C)cc1 (stereo partly drawn)	?	-1%	-11%	i	16µM*
CSc1ccc(Cn2c(C)c(C(=O)NCc3ccc(C(C)C)cc3)sc2=O)cc1	4%	1%	.	i	.
O=C(CCc1ccccc1)Nc1ncnc2c1C(c1ccccc1)c1c(ccc3ccccc13)O2 (stereo not drawn)	.	.	-7%	.	4.6µM*
CC(C)c1ccc(NC(=O)CCn2c(=O)c3cccn3c3ccccc32)cc1	.	4%	-12%	.	10µM*
O=C(NCCc1nnc2ccc(NCc3ccc(F)cc3)nn12)c1ccccc1	.	0%	1%	i	-3%
CCN(CC(=O)Nc1cccc(OC)c1)c1ncnc2sc(C)c(C)c12	?	3%	-6%	?	21µM*
COc1ccc(S(=O)(=O)NCc2ccncc2)cc1NC(=O)c1ccccc1C	-4%	0%	6%	i	-26%
Clc1cccc(Cc2c(-c3cccc(Cl)c3)nc3c4ccccc4ccn23)c1	14%	11%	.	i	.
Cc1ccc2[nH]c(O)c(N=Nc3nc4ccccc4s3)c2c1	?	7%	-22%	13µM*	?
C=CCn1c(SCC(=O)Nc2cccc(S(N)(=O)=O)c2)nc2sc(C)c(C)c2c1=O	-5%	4%	?	i	16µM*
O=C1NC(=S)S/C1=C/c1ccc(N2CCOCC2)o1	9%	?	21µM*	.	19%
Cc1ccc(S(=O)(=O)N2C[C@H]3[C@H]4C(=O)N(C5CCCCC5)C(=O)[C@H]4CC(=O)[C@H]3[C@@H]2c2ccccc2Cl)cc1	9%	1%	.	i	.
COc1ccc(-c2noc(N3CCC(C(=O)N4CCN(c5ccccn5)CC4)CC3)n2)cc1	?	0%	-27%	i	18µM*
c1csc(-c2nc3ccccn3c2NC2CCCCC2)c1	-18%	?	-11%	i	?
CC(OC(=O)c1ccccc1Br)C(=O)Nc1nc(-c2cccc([N+](=O)[O-])c2)cs1 (stereo not drawn)	8%	3%	-2%	?	4%
CCCN1CCCc2cc(CN(CCCN3CCOCC3)C(=O)Nc3ccc(Cl)c(Cl)c3)ccc21	0%	22%	?	10µM*	.
COc1ccc(Nc2nc(-c3sc(C)nc3C)cs2)cc1	.	11%	-10%	?	-16%
Cc1ccc(-n2c(SCC(=O)Nc3cccc(S(N)(=O)=O)c3)nc3ccccc32)cc1	-35%	3%	?	i	21µM*
CCc1sc(Nc2ccc(Cl)cc2)nc1-c1cc2cccc(OC)c2oc1=O	1%	4%	1%	?	.
CCc1nc(N2CCN(C(=O)c3ccco3)CC2)c2oc3ccccc3c2n1	?	-1%	-1%[1.84 µM]	?	?
NC(=O)c1cc2c3ccccc3ccn2c1-c1ccccc1	.	10µM*	-10%	?	12%
SMILES	ATXN2 expr inh	Nrf2 activator	A549 tox	ATXN viability	Nrf2 block
CC(C)(C)c1ccc2c(c1)OC(C(=O)N/N=C\c1ccncc1)CO2 (stereo not drawn)	-19%	3%	-1%	.	-20%
Cc1cccc(C(=O)N[C@H](C(=O)Nc2nnc(C3CC3)s2)C(C)C)c1	4%	0%	4%	i	1%
CCCCc1c(-c2ccc(F)cc2F)ncn1CCc1ccccc1OC	?	-1%	.	.	.
Cc1ccc(-n2sc3cc(F)ccc3c2=O)c(C)c1	?	9%	.	22µM*	.
CC(C)Cc1cc(C(=O)N2N=C(C(F)F)CC2(O)C(F)F)c2ccccc2n1 (stereo not drawn)	-1%	-1%	-21%	?	?
C=C1[C@@H](O)[C@@H]2O[C@]3(CC[C@H](/C=C/[C@@H](C)[C@@H]4CC(C)=CC5(O[C@H](C[C@@](C)(O)C(=O)OC)CC[C@H]5O)O4)O3)CC[C@H]2O[C@@H]1[C@@H](O)C[C@H](C)[C@H]1OC2(CCCCO2)CC[C@H]1C (stereo partly drawn)	?	-2%	?	?	0.092µM*
CCOc1ccc(NC(=O)CC2C(=O)N(c3ccccc3)C(=O)N2Cc2ccccn2)cc1 (stereo not drawn)	12%	2%	-12%	i	13%
O=C(NCc1ccco1)c1cc(S(=O)(=O)N2CCOCC2)c(Cl)cc1Cl	-16%	0%	?	i	18µM*
CC(=O)OCCCNc1cc(SCc2ccco2)c2nonc2c1[N+](=O)[O-]	-32%	?	16µM*	i	-2%
Cc1sc2ncnc(Sc3nnnn3-c3ccccc3)c2c1C	16µM*	8.9µM*	2%	32µM*	?
N#CC1=C(N)Oc2c(ccc3ccccc23)C1c1ccsc1 (stereo not drawn)	43%	8.9µM*	?	?	?
CC(C)(C)c1ccc(C(=O)Nc2cccc([N+](=O)[O-])c2)cc1	-28%	10%	-11%	?	?
O=C(NC(O)C(=O)c1ccccc1)c1ccccn1 (stereo not drawn)	10%	2%	-11%	i	8%
COc1cc(C(=O)Nc2ccc3oc(-c4ccccc4)nc3c2)cc(OC)c1OC	?	-3%	?	?	21µM*
CCOC(=O)C(NC(=O)c1ccccc1)(OCc1ccc(F)cc1)C(F)(F)F (stereo not drawn)	-10%	0%	-1%	?	-1%
COc1ccc(NC(=O)CSc2nc(-c3cccc(C)c3)[nH]c2-c2ccccc2)cc1OC	?	-1%	?	?	23µM*
COc1ccc(S(=O)(=O)Nc2cc(C(=O)NC(C)C)ccc2N2CCOCC2)cc1	-19%	0%	-3%	i	-27%
O=C(N/N=C(\c1ccccc1)c1ccccn1)c1ccccc1Cl	22µM*	?	-29%	?	?
O=C(NC1CC1)C1=C[C@@H](C2CC2)C[C@@H](OCCCCO)O1	10%	-1%	0%	i	2%
CCc1ccccc1NC(=O)c1nnn(-c2ccc(F)cc2)c1C	21%	6%	0%	i	4%[9.27 µM]
CN1C(=O)C2(OCC(COc3ccc(Cl)cc3)O2)c2ccccc21 (stereo not drawn)	-25%	1%	-10%	i	18µM*
COc1ccc(CCNC2CCc3ccccc3C2)cc1 (stereo not drawn)	.	0%	5%	.	-3%
C=CCNC(=S)NNC(=O)c1csc(CC)c1	19%	2%	-1%	i	14%
CC(=O)n1cc(N(C(=O)CCl)c2ccccc2)c2ccccc21	?	?	-8%	.	?
Cc1ccc(CNC(=O)Cn2cc(C(F)(F)F)ccc2=O)cc1	11%	2%	-3%	i	6%
